Source: PubChem BioAssay (Tox21)
Records with an inconclusive call do not appear. Calls of active or inactive are those of the source. Unless noted, calls follow the shape of the dose curve; as a rule, active = well fitted curve in the direction sought with a large enough effect in the repeat runs; inconclusive = weak or mixed curves; inactive = no such curve, though single readings can be large; an effect the other way counts as inactive or inconclusive.

Key:
[1] = qHTS assay to identify small molecule antagonists of the thyroid receptor (TR) signaling pathway (AID 743065); also: series mostly up to about 70 µM; nearly all actives have a fitted effect of over 55% in size
Method in brief: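 GH3.TRE-Luc rat pituitary cells carrying two TR response elements driving luciferase were plated for 4 h, given compound plus 1 nM T3 (final), and incubated 23.5 h at 37 C. ONE-Glo luminescence measured reporter inhibition; CellTiter-Fluor fluorescence tracked cytotoxicity.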

[2] = tested on: thyroid hormone receptor (rat, GH3 cells); test: qHTS assay to identify small molecule agonists of the thyroid receptor (TR) signaling pathway (AID 743066; calls by dose curve)
[3] = target: Estrogen receptor (Homo sapiens) (UniProt P03372); test: qHTS assay to identify small molecule antagonists of the estrogen receptor alpha (ER-alpha) signaling pathway (AID 743069; active = well fitted curve in the direction sought with a large enough effect in the signal ratio in the repeat runs, not every such curve was filed as active; the % refers to the signal ratio)
Estrogen receptor (Homo sapiens), sequence (P03372 whole entry, looked up): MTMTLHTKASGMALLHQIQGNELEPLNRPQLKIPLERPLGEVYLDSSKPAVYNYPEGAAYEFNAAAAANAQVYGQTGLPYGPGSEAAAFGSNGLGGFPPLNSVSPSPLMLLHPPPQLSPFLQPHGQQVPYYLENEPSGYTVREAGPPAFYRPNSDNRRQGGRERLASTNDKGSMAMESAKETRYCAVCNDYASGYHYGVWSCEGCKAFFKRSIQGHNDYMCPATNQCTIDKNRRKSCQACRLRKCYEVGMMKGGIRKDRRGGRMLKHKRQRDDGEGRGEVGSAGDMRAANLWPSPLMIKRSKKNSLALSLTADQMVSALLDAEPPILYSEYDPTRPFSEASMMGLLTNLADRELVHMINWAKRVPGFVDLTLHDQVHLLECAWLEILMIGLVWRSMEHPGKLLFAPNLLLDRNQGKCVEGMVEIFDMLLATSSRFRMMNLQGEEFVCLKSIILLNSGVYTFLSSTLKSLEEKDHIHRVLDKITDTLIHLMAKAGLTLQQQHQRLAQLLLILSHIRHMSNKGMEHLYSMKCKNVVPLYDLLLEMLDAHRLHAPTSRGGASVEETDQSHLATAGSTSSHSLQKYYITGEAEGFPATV
Method in brief: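 Estradiol-stimulated ER-alpha-UAS-bla HEK293 cells, 18 hr compound exposure at 37C. LiveBLAzer B/G substrate, 2 hr RT, fluorescence read.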

[4] = qHTS assay to identify small molecule antagonists of the estrogen receptor alpha (ER-alpha) signaling pathway - cell viability counter screen (AID 743074; calls by dose curve;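 also: HEK293 cells carrying ER-alpha-UAS-bla reporter stimulated with 17beta-estradiol; nearly all actives have a fitted effect of over 45% in size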)
[5] = target: Estrogen receptor (Homo sapiens) (UniProt P03372); test: qHTS assay to identify small molecule agonists of the estrogen receptor alpha (ER-alpha) signaling pathway (AID 743075; calls by dose curve;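 also: HEK293 GripTite cells with ER-alpha and UAS-driven beta-lactamase reporter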)
[6] = target: Estrogen receptor (Homo sapiens) (UniProt P03372); test: qHTS assay to identify small molecule agonists of the estrogen receptor alpha (ER-alpha) signaling pathway using the BG1 cell line (AID 743079); also: nearly all actives have a fitted effect of over 20% in size
[7] = qHTS assay to identify small molecule antagonists of the estrogen receptor alpha (ER-alpha) signaling pathway using the BG1 cell line (AID 743080; calls by dose curve;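 also: BG1 cells stimulated with 17beta-estradiol alongside compound; series mostly up to about 70 µM; nearly all actives have a fitted effect of over 25% in size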)
Method in brief: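 Readout is ONE-Glo luminescence, taken 30 min at room temperature after reagent addition, preceded by a CellTiter-Fluor viability read; BG1-Luc-4E2 cells had received compound and 17beta-estradiol for 21.5 h at 37 C.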

[8] = qHTS assay to identify small molecule antagonists of the estrogen receptor alpha (ER-alpha) signaling pathway using the BG1 cell line - cell viability counter screen (AID 743081);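 also: compound given together with 17beta-estradiol as the ER stimulus; series mostly up to about 70 µM; nearly all actives have a fitted effect of over 45% in size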
Aromatase (Homo sapiens) = Aromatase (Homo sapiens) (UniProt P11511); test: qHTS assay to identify aromatase inhibitors (AID 743083); also: series mostly up to about 70 µM; nearly all actives have a fitted effect of over 55% in size
Aromatase (Homo sapiens), sequence (P11511 whole entry, looked up): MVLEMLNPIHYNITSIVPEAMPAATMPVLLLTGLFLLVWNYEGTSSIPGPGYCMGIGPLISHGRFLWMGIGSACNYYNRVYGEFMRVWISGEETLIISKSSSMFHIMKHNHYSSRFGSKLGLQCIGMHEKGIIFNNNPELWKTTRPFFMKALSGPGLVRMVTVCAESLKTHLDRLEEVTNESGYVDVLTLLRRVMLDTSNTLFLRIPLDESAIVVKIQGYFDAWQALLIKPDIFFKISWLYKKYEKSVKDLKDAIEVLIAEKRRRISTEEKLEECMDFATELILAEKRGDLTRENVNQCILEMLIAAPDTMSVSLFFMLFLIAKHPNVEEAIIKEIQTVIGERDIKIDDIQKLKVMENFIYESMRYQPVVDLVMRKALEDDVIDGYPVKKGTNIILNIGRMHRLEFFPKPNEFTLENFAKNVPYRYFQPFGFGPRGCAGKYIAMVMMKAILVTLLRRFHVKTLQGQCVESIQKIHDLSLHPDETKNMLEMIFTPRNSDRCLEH

[9] = qHTS assay to identify small molecule antagonists of the thyroid receptor (TR) signaling pathway - cell viability counter screen (AID 743064); also: nearly all actives have a fitted effect of over 50% in size
Method in brief: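 Rat GH3 pituitary tumor cells stably expressing two TR response elements driving luciferase were plated, rested 4 h, then dosed with library compounds and T3 (1 nM final). After 23.5 h at 37 °C, CellTiter-Fluor was added for 30 min and fluorescence recorded.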

Measured: Potency

CC1=C(O)C(=O)C(C)O1 (configuration not stated)
inactive: [1] | [2] | [3] | [4] | [5] | [6] | [7] | [8] | Aromatase (Homo sapiens)

Cc1ccc(N)cc1S(=O)(=O)O
inactive: [1] | [2] | [3] | [4] | [5] | [6] | [7] | [8] | Aromatase (Homo sapiens)

O=C1OCCO1
inactive: [1] | [2] | [3] | [4] | [5] | [6] | [7] | [8] | Aromatase (Homo sapiens)

c1ccc2cnccc2c1
inactive: [1] | [2] | [3] | [4] | [5] | [6] | [7] | [8] | Aromatase (Homo sapiens)

Fc1ccccc1
inactive: [1] | [2] | [3] | [4] | [5] | [6] | [7] | [8] | Aromatase (Homo sapiens)

CN(C)CCCO[C@@H]1[C@H]2OC(C)(C)O[C@H]2O[C@@H]1C(O)CO (some centres not stated)
inactive: [1] | [2] | [3] | [4] | [5] | [6] | [7] | [8] | Aromatase (Homo sapiens)

CN(C)CCOC(=O)C(c1ccccc1)C1(O)CCCC1 (configuration not stated)
inactive: [1] | [2] | [3] | [4] | [5] | [6] | [7] | [8] | Aromatase (Homo sapiens)

CCCCCC(C)O (configuration not stated)
inactive: [1] | [2] | [3] | [4] | [5] | [6] | [7] | [8] | Aromatase (Homo sapiens)

Cc1c(NC(=O)c2cccnc2)c(=O)n(-c2ccccc2)n1C
inactive: [1] | [2] | [3] | [4] | [5] | [6] | [7] | [8] | Aromatase (Homo sapiens)

O=Cc1cc2ccccc2o1
inactive: [9] | [4] | [8] | Aromatase (Homo sapiens)

CC(=O)C(C)O (configuration not stated)
inactive: [9] | [4] | [8] | Aromatase (Homo sapiens)

CCC(C)OC(C)CC (configuration not stated)
inactive: [1] | [2] | [3] | [4] | [5] | [6] | [7] | [8] | Aromatase (Homo sapiens)

Cc1c(Cl)cccc1Cl
inactive: [1] | [2] | [3] | [4] | [5] | [6] | [7] | [8] | Aromatase (Homo sapiens)

O=C=NCC1CCCC(CN=C=O)C1 (configuration not stated)
inactive: [1] | [2] | [3] | [4] | [5] | [6] | [7] | [8] | Aromatase (Homo sapiens)

CCCCCCCCCOC(=O)c1ccccc1C(=O)OCCCCCCCCC
inactive: [1] | [2] | [3] | [4] | [5] | [6] | [7] | [8] | Aromatase (Homo sapiens)

COC(=O)c1cc(Cl)cc(Cl)c1
inactive: [1] | [2] | [3] | [4] | [5] | [6] | [7] | [8] | Aromatase (Homo sapiens)

Cc1cc(-c2ccccc2)nnc1NCCN1CCOCC1
inactive: [1] | [2] | [3] | [4] | [5] | [7] | [8] | Aromatase (Homo sapiens)

CCCC(=O)OCCC(C)CCC=C(C)C (configuration not stated)
inactive: [1] | [2] | [4] | [8] | Aromatase (Homo sapiens)

CCOC(CN1CCN(CC(C)C(=O)c2ccccc2)CC1)c1ccccc1 (configuration not stated)
inactive: [2] | [4] | [8]

CN1CCOC(c2ccccc2)c2ccccc2C1 (configuration not stated)
inactive: [1] | [2] | [4] | [8] | Aromatase (Homo sapiens)

CCCC(=O)Nc1ccc(OCC(O)CNC(C)C)c(C(C)=O)c1 (configuration not stated)
inactive: [3] | [4] | [5] | [6] | [7] | [8] | Aromatase (Homo sapiens)

O=C(Cl)c1ccccc1[N+](=O)[O-]
inactive: [1] | [2] | [4] | [8] | Aromatase (Homo sapiens)
